Experiment in all cases: DAPPL (digital affinity profiling via proximity ligation, sequencing); 10 mM Tris-HCl pH 7.5, 50 mM NaCl, 1 mM DTT, 4% glycerol, room temperature, 30 min; GST-TFs on glutathione beads, 16-mer random dsDNA library, 0.1% formaldehyde crosslink after washing; high values mean tight binding
One assay concerns the target T1, FEV (Homo sapiens, UniProt Q99581 1-238).
T1 sequence: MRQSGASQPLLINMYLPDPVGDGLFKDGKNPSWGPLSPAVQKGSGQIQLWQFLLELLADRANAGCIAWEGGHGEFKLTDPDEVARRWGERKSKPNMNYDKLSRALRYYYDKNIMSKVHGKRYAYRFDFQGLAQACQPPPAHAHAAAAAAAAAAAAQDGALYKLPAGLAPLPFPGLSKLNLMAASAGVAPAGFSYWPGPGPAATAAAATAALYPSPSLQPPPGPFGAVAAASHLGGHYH
Conditions: protein: recombinant; tags: N-terminal GST; dsDNA, one strand shown. Summed up: (§1)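 Human transcription factors were made in yeast as GST fusions, captured on glutathione beads and barcoded with DNA. With a tag-only sample included, the pool was incubated with 200 nmole of a random double-stranded 16-mer DNA library in Tris/NaCl/DTT/glycerol buffer at room temperature for 30 min, then crosslinked with 0.1% formaldehyde after washing, ligated by proximity, amplified and sequenced. For binding signal, each hexamer's read frequency for a factor is divided by its frequency for the tag-only sample.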

In another assay the target is ETV5 (Homo sapiens, UniProt P41161 1-510). Conditions: protein: recombinant; tags: N-terminal GST; dsDNA, one strand shown. In outline:
as §1

For the next assay, the target named is HSF1 (Homo sapiens, UniProt Q00613 1-529). Conditions: protein: recombinant; tags: N-terminal GST; chain copies: 3; dsDNA, one strand shown. In outline:
as §1

The target in the next assay is T2, SPIC (Homo sapiens, UniProt Q8N5J4 1-248).
T2 sequence: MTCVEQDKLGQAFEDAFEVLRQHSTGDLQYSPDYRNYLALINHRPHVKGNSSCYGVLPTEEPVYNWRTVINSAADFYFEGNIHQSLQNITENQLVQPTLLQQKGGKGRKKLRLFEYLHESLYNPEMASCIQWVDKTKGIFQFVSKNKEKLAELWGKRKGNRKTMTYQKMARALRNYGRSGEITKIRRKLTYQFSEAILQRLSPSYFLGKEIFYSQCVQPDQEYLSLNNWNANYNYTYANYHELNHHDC
Conditions: protein: recombinant; tags: N-terminal GST; dsDNA, one strand shown. Summed up: as §1

The next assay concerns the target ELF4 (Homo sapiens, UniProt Q99607 1-663). Conditions: protein: recombinant; tags: N-terminal GST; dsDNA, one strand shown. In outline:
as §1

The next assay concerns the target T3, ELK4 (Homo sapiens, UniProt P28324-2 1-405).
T3 sequence: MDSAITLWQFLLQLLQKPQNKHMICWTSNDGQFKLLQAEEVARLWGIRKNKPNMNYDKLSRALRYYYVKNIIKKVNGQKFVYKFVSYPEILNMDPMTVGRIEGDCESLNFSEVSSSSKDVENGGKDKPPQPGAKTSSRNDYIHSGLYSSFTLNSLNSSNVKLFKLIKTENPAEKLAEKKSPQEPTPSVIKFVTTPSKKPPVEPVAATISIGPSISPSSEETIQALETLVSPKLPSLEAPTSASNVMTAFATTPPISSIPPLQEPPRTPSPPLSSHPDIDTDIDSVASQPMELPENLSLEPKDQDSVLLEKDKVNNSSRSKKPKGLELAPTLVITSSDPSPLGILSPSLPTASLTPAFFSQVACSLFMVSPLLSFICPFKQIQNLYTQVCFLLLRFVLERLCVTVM
Conditions: protein: recombinant; tags: N-terminal GST; dsDNA, one strand shown. In outline: as §1

The target in a further assay is T4, ETV2 (Homo sapiens, UniProt O00321 1-342).
T4 sequence: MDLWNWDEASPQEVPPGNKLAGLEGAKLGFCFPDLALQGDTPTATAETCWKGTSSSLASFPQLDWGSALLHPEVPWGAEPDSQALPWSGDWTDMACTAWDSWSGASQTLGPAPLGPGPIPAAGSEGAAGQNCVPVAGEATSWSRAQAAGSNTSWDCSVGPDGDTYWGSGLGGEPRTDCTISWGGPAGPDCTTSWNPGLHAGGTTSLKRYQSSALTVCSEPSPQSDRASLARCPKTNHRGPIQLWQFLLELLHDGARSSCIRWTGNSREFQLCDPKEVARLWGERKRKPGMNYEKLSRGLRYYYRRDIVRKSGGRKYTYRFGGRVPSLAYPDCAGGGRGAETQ
Conditions: protein: recombinant; tags: N-terminal GST; dsDNA, one strand shown. Summed up: as §1

The target in another assay is T5, ELF3 (Homo sapiens, UniProt P78545 1-371).
T5 sequence: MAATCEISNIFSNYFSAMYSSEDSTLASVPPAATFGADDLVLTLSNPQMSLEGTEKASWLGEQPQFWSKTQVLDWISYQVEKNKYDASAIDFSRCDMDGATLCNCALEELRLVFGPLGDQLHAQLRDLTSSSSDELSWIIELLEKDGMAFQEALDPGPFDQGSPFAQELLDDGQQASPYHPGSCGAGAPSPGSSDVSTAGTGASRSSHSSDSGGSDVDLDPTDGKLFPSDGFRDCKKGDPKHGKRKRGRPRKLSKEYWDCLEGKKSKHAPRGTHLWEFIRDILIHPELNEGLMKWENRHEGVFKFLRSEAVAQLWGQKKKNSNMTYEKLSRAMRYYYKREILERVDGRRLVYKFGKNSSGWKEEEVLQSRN
Conditions: protein: recombinant; tags: N-terminal GST; dsDNA, one strand shown. In outline: as §1

The next assay addresses CRX (Homo sapiens, UniProt O43186 1-299). Conditions: protein: recombinant; tags: N-terminal GST; dsDNA, one strand shown. In outline: as §1
Another assay concerns the target ETV1 (Homo sapiens, UniProt P50549 1-477). Conditions: protein: recombinant; tags: N-terminal GST; dsDNA, one strand shown. Summed up:
as §1

In another assay the target is T6, ERF (Homo sapiens, UniProt P50548 1-548).
T6 sequence: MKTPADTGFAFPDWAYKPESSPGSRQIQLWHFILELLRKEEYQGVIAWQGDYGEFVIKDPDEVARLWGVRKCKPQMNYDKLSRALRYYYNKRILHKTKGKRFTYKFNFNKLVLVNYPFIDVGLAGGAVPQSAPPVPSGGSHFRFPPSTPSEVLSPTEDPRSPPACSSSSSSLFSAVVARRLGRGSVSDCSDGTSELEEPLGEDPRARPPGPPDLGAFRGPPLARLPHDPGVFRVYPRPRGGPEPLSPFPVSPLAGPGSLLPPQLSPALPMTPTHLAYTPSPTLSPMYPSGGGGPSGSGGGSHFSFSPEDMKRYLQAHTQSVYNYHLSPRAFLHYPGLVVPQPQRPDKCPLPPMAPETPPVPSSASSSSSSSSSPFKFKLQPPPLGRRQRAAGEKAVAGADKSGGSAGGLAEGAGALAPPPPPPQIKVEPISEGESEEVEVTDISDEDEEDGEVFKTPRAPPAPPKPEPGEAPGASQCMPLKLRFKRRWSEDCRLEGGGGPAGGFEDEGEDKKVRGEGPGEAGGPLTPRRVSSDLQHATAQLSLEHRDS
Conditions: protein: recombinant; tags: N-terminal GST; dsDNA, one strand shown. In outline: as §1

The target in a further assay is T7, ETV3L (Homo sapiens, UniProt Q6ZN32 1-361).
T7 sequence: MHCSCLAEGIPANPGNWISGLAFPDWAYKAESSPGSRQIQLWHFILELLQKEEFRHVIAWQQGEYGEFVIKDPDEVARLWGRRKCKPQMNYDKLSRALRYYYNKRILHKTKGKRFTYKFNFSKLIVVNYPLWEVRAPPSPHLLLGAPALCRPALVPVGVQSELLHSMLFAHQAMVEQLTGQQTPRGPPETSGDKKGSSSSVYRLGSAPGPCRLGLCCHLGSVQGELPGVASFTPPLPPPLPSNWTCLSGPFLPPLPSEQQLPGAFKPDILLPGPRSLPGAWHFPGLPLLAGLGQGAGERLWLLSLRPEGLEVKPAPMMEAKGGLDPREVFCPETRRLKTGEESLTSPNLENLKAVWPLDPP
Conditions: protein: recombinant; tags: N-terminal GST; dsDNA, one strand shown. Summed up: as §1

For a further assay, the target named is T8, ETS2 (Homo sapiens, UniProt P15036 1-469).
T8 sequence: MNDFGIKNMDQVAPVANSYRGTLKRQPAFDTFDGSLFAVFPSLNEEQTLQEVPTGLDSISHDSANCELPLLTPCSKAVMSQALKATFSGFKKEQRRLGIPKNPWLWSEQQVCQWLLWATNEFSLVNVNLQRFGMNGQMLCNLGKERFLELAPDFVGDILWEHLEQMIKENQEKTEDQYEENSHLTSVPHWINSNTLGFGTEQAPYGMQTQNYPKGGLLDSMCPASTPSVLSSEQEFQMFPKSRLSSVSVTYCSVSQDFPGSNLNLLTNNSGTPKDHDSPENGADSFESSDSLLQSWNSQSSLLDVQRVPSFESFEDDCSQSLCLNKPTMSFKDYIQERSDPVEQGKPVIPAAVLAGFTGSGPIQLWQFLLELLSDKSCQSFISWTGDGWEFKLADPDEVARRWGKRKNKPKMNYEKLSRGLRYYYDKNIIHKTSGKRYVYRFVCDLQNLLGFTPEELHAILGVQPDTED
Conditions: protein: recombinant; tags: N-terminal GST; dsDNA, one strand shown. In outline:
as §1

A further assay deals with T9, SPDEF (Homo sapiens, UniProt O95238 1-335).
T9 sequence: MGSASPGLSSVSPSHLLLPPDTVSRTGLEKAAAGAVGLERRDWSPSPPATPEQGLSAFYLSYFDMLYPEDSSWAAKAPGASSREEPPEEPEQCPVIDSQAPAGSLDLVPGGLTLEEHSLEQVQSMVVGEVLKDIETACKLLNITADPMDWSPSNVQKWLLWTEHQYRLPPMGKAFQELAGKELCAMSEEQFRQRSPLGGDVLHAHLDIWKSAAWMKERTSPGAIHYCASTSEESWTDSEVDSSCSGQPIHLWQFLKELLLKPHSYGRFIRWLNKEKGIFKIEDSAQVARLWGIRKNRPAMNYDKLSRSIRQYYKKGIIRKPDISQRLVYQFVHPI
Conditions: protein: recombinant; tags: N-terminal GST; dsDNA, one strand shown. In outline:
as §1

The next assay deals with T10, ETV7 (Homo sapiens, UniProt Q9Y603 1-341).
T10 sequence: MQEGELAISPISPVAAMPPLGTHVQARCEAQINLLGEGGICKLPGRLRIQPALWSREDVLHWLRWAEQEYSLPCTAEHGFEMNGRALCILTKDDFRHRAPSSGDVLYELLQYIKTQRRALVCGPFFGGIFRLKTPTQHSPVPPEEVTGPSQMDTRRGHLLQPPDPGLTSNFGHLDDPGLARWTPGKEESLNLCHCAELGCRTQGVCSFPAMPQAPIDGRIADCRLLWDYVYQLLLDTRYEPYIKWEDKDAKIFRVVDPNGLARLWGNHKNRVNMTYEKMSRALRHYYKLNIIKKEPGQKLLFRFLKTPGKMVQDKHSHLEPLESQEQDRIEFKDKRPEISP
Conditions: protein: recombinant; tags: N-terminal GST; dsDNA, one strand shown. In outline:
as §1

In another assay the target is T11, ELF5 (Homo sapiens, UniProt Q9UKW6-2 1-255).
T11 sequence: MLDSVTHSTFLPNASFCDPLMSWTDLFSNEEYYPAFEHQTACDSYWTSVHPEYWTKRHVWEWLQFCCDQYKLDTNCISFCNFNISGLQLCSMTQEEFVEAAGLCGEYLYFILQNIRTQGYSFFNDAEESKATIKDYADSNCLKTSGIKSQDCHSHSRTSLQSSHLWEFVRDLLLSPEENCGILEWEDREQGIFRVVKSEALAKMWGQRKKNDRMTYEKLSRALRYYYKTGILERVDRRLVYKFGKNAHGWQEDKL
Conditions: protein: recombinant; tags: N-terminal GST; dsDNA, one strand shown. Summed up: as §1

The target in the next assay is T12, ETV3 (Homo sapiens, UniProt P41162-2 1-143).
T12 sequence: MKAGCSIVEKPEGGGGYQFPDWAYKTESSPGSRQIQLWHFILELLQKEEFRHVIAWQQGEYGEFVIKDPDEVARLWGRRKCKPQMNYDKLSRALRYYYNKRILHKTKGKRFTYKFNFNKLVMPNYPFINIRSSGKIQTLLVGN
Conditions: protein: recombinant; tags: N-terminal GST; dsDNA, one strand shown. In outline:
as §1

Another assay addresses ETV6 (Homo sapiens, UniProt P41212 1-452). Conditions: protein: recombinant; tags: N-terminal GST; dsDNA, one strand shown. In outline: as §1

ETV1, sequence (P50549 whole entry): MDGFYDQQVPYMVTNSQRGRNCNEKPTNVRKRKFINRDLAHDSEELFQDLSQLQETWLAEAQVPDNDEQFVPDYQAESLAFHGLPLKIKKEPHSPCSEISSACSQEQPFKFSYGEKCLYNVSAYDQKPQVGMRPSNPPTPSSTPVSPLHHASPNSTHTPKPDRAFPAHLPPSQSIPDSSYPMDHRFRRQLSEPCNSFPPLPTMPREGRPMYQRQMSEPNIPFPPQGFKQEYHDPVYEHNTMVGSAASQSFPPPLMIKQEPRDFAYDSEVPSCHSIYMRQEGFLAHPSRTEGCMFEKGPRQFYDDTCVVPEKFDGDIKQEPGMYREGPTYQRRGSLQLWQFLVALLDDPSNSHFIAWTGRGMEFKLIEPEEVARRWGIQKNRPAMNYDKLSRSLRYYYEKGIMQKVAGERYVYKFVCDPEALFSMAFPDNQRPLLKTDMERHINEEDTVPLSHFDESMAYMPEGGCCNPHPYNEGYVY
ETV5, sequence (P41161 whole entry): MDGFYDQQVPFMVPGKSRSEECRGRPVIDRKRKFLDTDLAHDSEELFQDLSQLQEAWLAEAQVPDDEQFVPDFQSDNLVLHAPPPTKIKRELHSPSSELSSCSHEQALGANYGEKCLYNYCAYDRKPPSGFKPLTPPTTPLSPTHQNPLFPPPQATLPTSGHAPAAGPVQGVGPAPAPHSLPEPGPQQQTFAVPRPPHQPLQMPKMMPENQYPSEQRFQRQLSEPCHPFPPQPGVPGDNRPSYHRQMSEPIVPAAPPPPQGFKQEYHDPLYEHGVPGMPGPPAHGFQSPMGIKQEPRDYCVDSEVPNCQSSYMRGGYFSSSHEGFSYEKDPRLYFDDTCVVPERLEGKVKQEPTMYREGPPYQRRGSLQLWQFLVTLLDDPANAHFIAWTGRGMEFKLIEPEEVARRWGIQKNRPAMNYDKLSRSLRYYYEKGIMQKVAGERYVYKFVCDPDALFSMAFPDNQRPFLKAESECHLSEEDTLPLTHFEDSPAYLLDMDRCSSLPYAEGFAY
CRX, sequence (O43186 whole entry): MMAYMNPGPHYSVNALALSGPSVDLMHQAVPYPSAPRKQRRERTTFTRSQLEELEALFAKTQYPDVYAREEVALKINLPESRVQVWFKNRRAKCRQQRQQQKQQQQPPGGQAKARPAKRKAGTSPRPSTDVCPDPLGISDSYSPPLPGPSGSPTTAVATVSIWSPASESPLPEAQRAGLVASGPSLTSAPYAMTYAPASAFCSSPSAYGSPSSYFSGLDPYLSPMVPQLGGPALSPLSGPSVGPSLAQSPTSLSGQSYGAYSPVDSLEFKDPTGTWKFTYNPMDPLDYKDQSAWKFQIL
HSF1, sequence (Q00613 whole entry): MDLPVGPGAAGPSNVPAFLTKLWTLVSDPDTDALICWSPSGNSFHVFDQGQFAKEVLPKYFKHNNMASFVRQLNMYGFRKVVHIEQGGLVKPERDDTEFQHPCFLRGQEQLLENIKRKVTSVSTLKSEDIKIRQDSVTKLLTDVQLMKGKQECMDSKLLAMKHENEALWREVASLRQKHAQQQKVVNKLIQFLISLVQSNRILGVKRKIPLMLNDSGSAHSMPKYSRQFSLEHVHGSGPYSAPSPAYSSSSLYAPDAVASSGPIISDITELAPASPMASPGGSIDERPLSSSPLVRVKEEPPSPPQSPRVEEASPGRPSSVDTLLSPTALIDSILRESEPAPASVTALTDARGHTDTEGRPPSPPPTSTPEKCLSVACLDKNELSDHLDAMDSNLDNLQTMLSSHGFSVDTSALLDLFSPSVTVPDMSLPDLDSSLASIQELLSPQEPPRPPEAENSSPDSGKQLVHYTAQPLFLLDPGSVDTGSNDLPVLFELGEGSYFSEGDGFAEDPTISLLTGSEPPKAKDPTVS
ETV6, sequence (P41212 whole entry): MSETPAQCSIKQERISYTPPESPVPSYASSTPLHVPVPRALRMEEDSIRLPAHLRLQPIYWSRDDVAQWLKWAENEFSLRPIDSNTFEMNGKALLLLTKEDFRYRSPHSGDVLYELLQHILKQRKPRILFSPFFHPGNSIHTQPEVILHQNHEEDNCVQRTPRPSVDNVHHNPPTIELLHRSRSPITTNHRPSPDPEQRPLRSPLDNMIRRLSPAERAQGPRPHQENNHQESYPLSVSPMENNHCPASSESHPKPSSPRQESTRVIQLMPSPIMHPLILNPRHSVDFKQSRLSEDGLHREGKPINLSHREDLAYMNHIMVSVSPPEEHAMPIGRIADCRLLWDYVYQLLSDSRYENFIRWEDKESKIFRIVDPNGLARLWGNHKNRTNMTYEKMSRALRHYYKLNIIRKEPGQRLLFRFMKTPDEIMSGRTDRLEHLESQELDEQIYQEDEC
ELF4, sequence (Q99607 whole entry): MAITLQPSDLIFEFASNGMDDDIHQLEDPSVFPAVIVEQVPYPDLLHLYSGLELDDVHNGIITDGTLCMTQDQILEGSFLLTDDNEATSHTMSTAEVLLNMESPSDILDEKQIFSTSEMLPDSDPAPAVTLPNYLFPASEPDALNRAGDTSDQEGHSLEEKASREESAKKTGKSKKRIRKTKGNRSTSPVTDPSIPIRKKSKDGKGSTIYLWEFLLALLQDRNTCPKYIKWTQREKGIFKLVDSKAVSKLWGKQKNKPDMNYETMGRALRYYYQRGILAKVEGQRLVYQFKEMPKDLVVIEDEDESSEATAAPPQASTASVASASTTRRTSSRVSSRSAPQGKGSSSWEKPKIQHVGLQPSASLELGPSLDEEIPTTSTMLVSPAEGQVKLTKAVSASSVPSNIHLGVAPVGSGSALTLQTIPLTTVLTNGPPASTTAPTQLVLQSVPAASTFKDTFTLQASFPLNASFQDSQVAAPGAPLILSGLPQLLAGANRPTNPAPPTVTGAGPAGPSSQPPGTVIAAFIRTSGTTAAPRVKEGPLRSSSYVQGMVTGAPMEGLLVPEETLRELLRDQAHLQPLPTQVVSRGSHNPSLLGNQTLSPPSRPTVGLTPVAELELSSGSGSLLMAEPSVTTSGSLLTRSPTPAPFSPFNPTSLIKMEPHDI

Regarding CCGCTT, the binding signal with FEV is 2.01 fold enrichment (6-mer frequency, TF over GST control); with ETV5, 2.03 fold enrichment (6-mer frequency, TF over GST control); in the assay with HSF1, 1.49 fold enrichment (6-mer frequency, TF over GST control); in the assay with SPIC, 1.83 fold enrichment (6-mer frequency, TF over GST control); in the assay with ELF4, 1.87 fold enrichment (6-mer frequency, TF over GST control); in the assay with ELK4 it was 1.8 fold enrichment (6-mer frequency, TF over GST control). Further, the binding signal is 1.6 fold enrichment (6-mer frequency, TF over GST control) in the assay with ETV2; 2.08 fold enrichment (6-mer frequency, TF over GST control) in the assay with ELF3; 1.82 fold enrichment (6-mer frequency, TF over GST control) with CRX; 2.11 fold enrichment (6-mer frequency, TF over GST control) with ETV1; 1.77 fold enrichment (6-mer frequency, TF over GST control) with ERF; 1.89 fold enrichment (6-mer frequency, TF over GST control) with ETV3L. In addition, the binding signal with ETS2 is 1.95 fold enrichment (6-mer frequency, TF over GST control); with SPDEF, 1.99 fold enrichment (6-mer frequency, TF over GST control); with ETV7 it was 1.62 fold enrichment (6-mer frequency, TF over GST control); with ELF5, 2.05 fold enrichment (6-mer frequency, TF over GST control); with ETV3, 1.96 fold enrichment (6-mer frequency, TF over GST control); with ETV6, 2.17 fold enrichment (6-mer frequency, TF over GST control).

(Values after paper PMC7862700, “An all-to-all approach to the identification of sequence-specific readers for epigenetic DNA modifications on cytosine”.)
